This test has as its target T1, USP38, Q8NB14.
T1 chain: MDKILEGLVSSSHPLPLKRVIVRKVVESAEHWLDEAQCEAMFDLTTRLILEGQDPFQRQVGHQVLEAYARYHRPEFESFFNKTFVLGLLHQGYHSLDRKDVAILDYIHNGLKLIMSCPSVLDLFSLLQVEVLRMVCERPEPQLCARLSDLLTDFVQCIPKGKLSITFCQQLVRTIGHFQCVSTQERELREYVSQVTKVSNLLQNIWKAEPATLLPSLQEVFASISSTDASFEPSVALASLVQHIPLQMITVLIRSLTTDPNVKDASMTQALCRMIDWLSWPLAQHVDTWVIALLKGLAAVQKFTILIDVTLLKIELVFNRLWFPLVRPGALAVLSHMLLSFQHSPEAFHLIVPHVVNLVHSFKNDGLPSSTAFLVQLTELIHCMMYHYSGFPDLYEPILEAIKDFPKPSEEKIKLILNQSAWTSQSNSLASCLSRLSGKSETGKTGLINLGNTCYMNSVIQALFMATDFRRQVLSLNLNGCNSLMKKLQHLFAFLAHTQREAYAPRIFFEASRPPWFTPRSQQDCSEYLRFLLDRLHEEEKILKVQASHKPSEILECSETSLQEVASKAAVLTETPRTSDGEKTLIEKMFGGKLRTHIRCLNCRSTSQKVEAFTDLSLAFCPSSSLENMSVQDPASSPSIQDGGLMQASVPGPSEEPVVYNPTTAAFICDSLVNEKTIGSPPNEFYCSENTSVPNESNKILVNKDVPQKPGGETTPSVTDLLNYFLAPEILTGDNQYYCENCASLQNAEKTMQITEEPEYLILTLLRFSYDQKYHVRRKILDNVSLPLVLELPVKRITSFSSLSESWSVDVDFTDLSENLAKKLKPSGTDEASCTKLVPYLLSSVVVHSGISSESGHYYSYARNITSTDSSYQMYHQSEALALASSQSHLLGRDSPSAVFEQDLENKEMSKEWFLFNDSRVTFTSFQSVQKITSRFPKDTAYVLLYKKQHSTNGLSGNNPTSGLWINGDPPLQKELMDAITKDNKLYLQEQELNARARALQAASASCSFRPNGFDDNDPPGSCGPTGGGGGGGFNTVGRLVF
In words: median log2 fold change of GCK-ALFA target abundance (FLAG IP / Myc IP barcode read proportion) (log2 ratio); each designed protein is fused to an ALFA-tag nanobody in HEK293 cells to bring the named protein to FLAG-tagged glucokinase (GCK); Myc marks an untargeted standard; higher = target protein stabilised (more abundant). The settings on record: target protein: 3xFLAG-MCP-GCK-ALFA reporter; HEK293 landing pad (RPLP). In short, it runs like this:
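HEK293 landing-pad cells received a recombined binder library fused to the ALFA nanobody and were induced with 2 μg mL^−1 doxycycline, then transfected with a plasmid encoding a FLAG-tagged target and a Myc-tagged standard. Lysates were collected after 48 h for anti-FLAG and anti-Myc immunoprecipitation, and the circular RNA barcodes were reverse transcribed, amplified and sequenced. Target abundance for each binder is the median log2 ratio of FLAG to Myc barcode read proportions. Barcodes had to reach a proportion of at least 10^−7 in both replicates, each binder needed at least 3 barcodes per replicate, a pseudocount of 10^−6 was applied, and the two replicates were pooled.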

B1: usp_38_diff_out_14_2_122 (protein)
chain: AEAELEAAAAATKATLEDAIKRVKELLEEVKKDPSKAEEALKELRRLWDEAADAVGALARLMEAHRELRALRKRITAEVNALITEFTEAVLELLEEIAEA
With B1, the “median log2 fold change” value was -0.56.

B2: usp_38_diff_out_14_2_81 (protein)
chain: AEEELKAATEKTLAVLDDAIKAAKELTKEVKKDPSLAEKAREKLLEEWDKAGDAVGELEKLILENKEAKETNKEAREKVNKKLDELTKAFLEALETAAEA
For the molecule B2, the “median log2 fold change” value was -0.289.

B3: usp_38_diff_out_14_2_87 (protein)
chain: AEEELKKATKETLKKLEEHIKLAKELAERVKKDPSTAEQAREELFASWDEVGDKVGALAKLIEENKEIPELRKKAIEEVNKKLTEATEATLAALELLAEA
On to B3, for which the “median log2 fold change” value is -0.418.

B4: usp_38_diff_out_14_2_112 (protein)
chain: AKEELEKKKEETLKTLEEAIKKAKELKKEVEKDPSKKEEAFKELRKKHDEAADKVGELNKLILENKELRELNKKVTEEVNEKIKEYTEAVLEALEKIAEA
For B4, the “median log2 fold change” value was 0.0138.

B5: usp_38_diff_out_14_2_113 (protein)
chain: AEEELKKAAEKTLKVLDEAIKNLKALKKKVEADPSKAEEATKEAFAAWDKAADAVGELNKLIEANREHRAERKEVTEKVNKKITELTDALTELLTAAAEA
On to B5, for which the “median log2 fold change” value was -0.258.

B6: usp_38_diff_out_14_2_92 (protein)
chain: GKEKLEEKFKETKEKLKEAIKKAKELKKEVKKDPSKAEEAREELFKAWDEAGDKVGELEKLLRENPEYKELNKKIKEEVNKLITELTEAALEALEEIAKA
As for B6, the “median log2 fold change” value is -0.436.

B7: usp_38_diff_out_14_2_80 (protein)
chain: AEEKLKKATEETLKVLKEAIKKAKELKKEVEADPSLAEKAREELLKAWDKAGDAVGALNKLIEENKEAKETRKKATEEVNKAIDELTKEVLEALQTAAEA
For B7, the “median log2 fold change” value is -0.879.

B8: usp_38_diff_out_14_2_111 (protein)
chain: AKEELEKATKETLEVLKEATKLAKELKEEVKKDPSKAEEARKKLFEAHDKAGDAVGELNKLILENKELRELNKKATEEVNKAITEYTKATLEALETIAEA
For B8, the “median log2 fold change” value is -0.197.

B9: usp_38_diff_out_14_2_94 (protein)
chain: GEEELKKKYEETLKVLEEAIKEAKKIKEEVKKDPSIAEEKRKELFEKWDEAADKVGELQKLLEENPEHKELNKKIIEEVNKKITELTKAALEALEELAKA
In the case of B9, the “median log2 fold change” value was 0.0575.

B10: usp_38_diff_out_14_2_121 (protein)
chain: AKEELEKATKKALETLDKALEEAKRLKEEVKKDPSKAEEAFKRLREAWDKAADAVGELNKLMLEHKEEKETIKEATEKVNKKITELTKATLEALEEAAKA
In the case of B10, the “median log2 fold change” value was -0.64.

B11: usp_38_diff_out_14_2_90 (protein)
chain: GEEELKKKYEETKKTLEEAIKKAKELKEEVKKDPSKAEEARKRLFEEWDKAADKVGELEKLIRENPEHKELNKKIIEEVNKLITELTKAALEALEAIAEA
As for B11, the “median log2 fold change” value is -0.724.

B12: usp_38_diff_out_14_2_119 (protein)
chain: AKAEIAKATAATLATLAAAIKKAKELTKKVKADPSLKEKARAELDKAWDAAGDAVGALNTLLLANKDLKAENKKATAATNAAITELTKTYTEALEAIEEA
B12: the “median log2 fold change” value was -0.186.

B13: usp_38_diff_out_14_2_79 (protein)
chain: MEEKAKEVLKKLEEKTKEVKKVTEELEKALSGSKEEIEKAVEKAFKVLDEAGKVSAEAEEVRRENPKFRAEFKKAFKELDKELSKLSKAILEALEKIAEL
As for B13, the “median log2 fold change” value was -0.624.

B14: usp_38_diff_out_14_2_82 (protein)
chain: AVEKIKKATEETLKVLEEAIKKFKELKKEVEADPSKAEEARKEILKAWDKAGDAVGALNKLIEENPEAKEENKEATKKVNEALTKLTKEALEALQAAAEA
As for B14, the “median log2 fold change” value was -0.116.

B15: usp_38_diff_out_14_2_86 (protein)
chain: AEEELKKKTEETKKKLKEGIELAKKIKEEVKKDPSKAEELRKKLFEKHDEIGDKVGELAKLIEEHKEIPALRKEAVKEVNELLTEYTKALLEALEELAKA
With B15, the “median log2 fold change” value was -0.431.

B16: usp_38_diff_out_14_2_118 (protein)
chain: GEEELKEKKKATLATLDDAIAKAKALEAAVKADPSIAEQARAELRKAWDAAADAVGELERLIREHPEHRELNKEAIKEVNEKLTELTEALLAALQTIAEA
B16: the “median log2 fold change” value is -0.0211.

B17: usp_38_diff_out_14_2_110 (protein)
chain: AEEKLKKATKETLATLKEAIKLAKELKKEVKKDPSKKEEARKKLFEAHDKAADAVGKLAKLIEENKELRELNKKATKEVDKAITEYTKAALEALEEIEKA
In the case of B17, the “median log2 fold change” value was -0.599.

B18: usp_38_diff_out_14_2_95 (protein)
chain: GEEELKKAAKETKEVLKKAIEEAKELEKKVKEDPSQAEQARKELFKKWDEAGDAVGKLEKLLRENPEHKELNKKIIEEVNKLINELTKAALKALETLAEA
With B18, the “median log2 fold change” value was -0.416.

B19: usp_38_diff_out_14_2_83 (protein)
chain: MEEEIKEKTKETLEEIEKAIKELKELEKEVKKDPSKKEEAYKKAFEKWDKAADKVGELEKLLRENKENPELNKKAKEEINEKLTKLTEEALKLLETIAEV
B19: the “median log2 fold change” value was -0.316.

B20: usp_38_diff_out_14_2_114 (protein)
chain: GEAEIKAATAETLAVLEEAIKKLKELTERVKADPSKAEEARKEAFEAWDKAADAVGALRKLMEAHREHRAEIKEATAKVNEAITKLTEALTETLELAAEA
For the molecule B20, the “median log2 fold change” value is -0.239.

B21: usp_38_diff_out_14_2_117 (protein)
chain: GEEEIKKATEETLKVLKEAIKKLKELKKRVEEDPSKAAEATEEAFRAWDKAADAVGALNKLLEAHKEHREENKKATKEVNKAITELTEALTELLTAAAEA
As for B21, the “median log2 fold change” value is -0.0949.

B22: usp_38_diff_out_14_2_109 (protein)
chain: KEEELKKKKEETLKKLDEAIKKAKELKEEVKKDPSKKEEAFKELFEKHDEAADAVGELNKLILENKELRELNKEVTEEVNKKITEYTEAVLEALEEIAEA
Take B22: the “median log2 fold change” value was -0.1.

B23: usp_38_diff_out_14_2_84 (protein)
chain: MEEEIKKKTKETLKKIEEAIKRAKELKERVKKDPSLKEKAREELFKEWDEAADKVGELEKLLRENKENPELNKKAREEVNKKLTELTEVALETLELIAEV
Turning to B23, the “median log2 fold change” value is -0.366.

B24: usp_38_diff_out_14_2_85 (protein)
chain: AEEKIKKATEKTLKKLEEAIKLAKELKEEVKKDPSKAEKAREELFKKWDEVGDAVGELAKLLEENKEIPALNKEANEKVNEKLTELTKATLEALEELAEA
Consider B24, for which the “median log2 fold change” value is -0.606.

B25: usp_38_diff_out_14_2_89 (protein)
chain: GEEELEKKTKETLEKLEELIELAKKIKEEVEKDPSKAEELRKELFKKWDEVGEKVGELAKLIEEHKELPELNKKAVKEVNEKLSEATKEILEALELLAEA
With B25, the “median log2 fold change” value is -0.37.

B26: usp_38_diff_out_14_2_120 (protein)
chain: AVEEIKKATDDTLAKLDAAIAAAKALTAQVKADPSLKEQARAALNAAWDAAGDAVGALNKLLEANKEEKATNKEATAKTNAAITELTAAVLDALTTIEEA
B26: the “median log2 fold change” value was -0.172.

B27: usp_38_diff_out_14_2_115 (protein)
chain: AVEELKKKTEETLKVLDEAIKKLKELTERVKKDPSTAEEAVKEAFKAWDKAADAVGELNKLILANREHRAENKEATKKVNEKITELTKALTEALTLAAEA
As to B27, the “median log2 fold change” value was -0.246.

B28: usp_38_diff_out_14_2_78 (protein)
chain: MEEKVKKLKEEIEKLLEEAKKLLEEAKKLLKEGDELAEEVLEKLDKAFDKLGELAKLLRELRELDPSQRAFVKEMTKKANELIDELTELRTEALLILAER
Regarding B28, the “median log2 fold change” value stood at 0.219.

B29: usp_38_diff_out_14_2_93 (protein)
chain: GEEELKKLFEETKKVLEEAIKRAEELTKEVKADPSQAEKARKELFKAWDEAGDKVGELQKKIEENKEHKELNKKIIKEVNELITKLTEAALAALEEIAAA
B29: the “median log2 fold change” value is -0.0116.

B30: usp_38_diff_out_14_2_116 (protein)
chain: AVEEIKAATDATLATLAAATAALAELKKRVEADPSLAEEARAEAFAAWDAAADAVGALNRLMEANREHRAERKEATAKINAALTTLTAALTETLEAAAAA
Consider B30, for which the “median log2 fold change” value is -0.132.

B31: usp_38_diff_out_14_2_97 (protein)
chain: GKEELEKKFKETKKVLEEAIKKAKELKKEVEKDPSKAEEARKKLFEAWDKAADKVGELQKLLEENPEYKELNKKIIEEVNKLLTELTKAALEALELIAEA
As for B31, the “median log2 fold change” value is -0.467.

B32: usp_38_diff_out_14_2_88 (protein)
chain: AEEELKKATEETLKKLEEGIKLAKELTKKVKEDPSQAEKAREELFKKHDEIGDAVGRLAKLIEEHKEIPALNKEAVEEVNKKLTEYTEETLKALELLAEA
On to B32, for which the “median log2 fold change” value was -0.277.

The values above are taken from the supplement of paper PMC12632987.
